# According to PubChem BioAssay (NCATS):
# Inconclusive results are not listed. A call without a number means that no potency is given here. Calls of active or inactive are those of the source. Calls follow the shape of the dose curve; as a rule, active = well fitted cell-killing curve with a large enough effect; inconclusive = small, poorly fitted or top-dose-only effect; inactive = flat fitted curve, though single readings scatter.
# Test: Cell Viability - LYMP2-024 (AID 988); also: nearly all actives have a fitted effect of over 60% in size
# Conditions: LYMP2-024 lymphoblastoid cell viability; series mostly up to 92.2 µM
# From the text: NIH Chemical Genomics Center [NCGC]
# NIH Molecular Libraries Screening Centers Network [MLSCN]
# National Institutes of Environmental Health Sciences [NIEHS]
# National Toxicology Program [NTP]
# We have developed a 1536-well cell-based assay for quantitative high throughput screening (qHTS) against a number of cell lines to determine in vitro cytotoxicity of small molecules. This particular assay uses a human lymphoblastoid cell line (LYMP2-024) purchased from Coriell Institute for Medical Research.
# NCGC Assay Protocol Summary:
# The CellTiter-Glo luminescent cell viability assay (Promega) is a homogeneous method to measure the number of viable cells in culture. The end point readout of this assay is based on quantitation of intracellular ATP, an indicator of metabolic activity, using the luciferase reaction. Luciferase catalyzes the oxidation of beetle Luciferin to oxyluciferin and light in the presence of ATP. The luminescent signal is proportional to amount of ATP present.
# Using the CellTiter-Glo luminescent cell viability assay, the amount of cellular ATP was measured in the lymphoblastoid cell line with complete culture medium following compound treatment for 24 hours. The assay was performed in opaque white Kalypsys 1536-well plates. In the screen, tetraoctylammonium bromide was used as positive control. Library compounds were measured for their ability to cause acute toxicity in the cell line, as reflected by a decrease in intracellular ATP levels, in a concentration-dependent manner. […] AC50 values were determined from concentration-response data modeled with the standard Hill equation.
# qHTS protocol for CellTiter Glo lymphoblastoid cellular assay
# [Step] [Parameter] [Value] [Description]
# 1. Reagent; 5 uL; 2500 lymphoblastoid cells/well
# 2. Time; 5 hr; 37 C incubation
# 4. Controls; 23 nL; Tetraoctylammonium bromide 6.4pM to 92 uM
# 5. Time; 24 hr; 37 C incubation
# 6. Reagent; 5 uL; CellTiter Glo reagent
# 7. Time; 30 min; Room Temperature
# 8. Detection; Luminescence; Viewlux plate reader
# Keywords: cell viability, cytotoxicity, lymphoblastoid cell line, luminescence, NTPHTS, NTPHTS_NCGC, NIEHS, DSSTox, MLSMR, MLSCN, NIH Roadmap, qHTS, NCGC
# Potency is read from the fitted curve at half-maximal effect.
row,Compound,Potency
1,CCCC(=O)OC(=O)CCC,inactive
2,Oc1ccc2c(c1)OCO2,inactive
3,CC(C)S,inactive
4,CCc1ccc(C(c2ccc(CC)cc2)C(Cl)Cl)cc1,inactive
5,CCCCCCc1ccc(-c2ccc(C#N)cc2)cc1,inactive
6,N=C1C=CC(=C(c2ccc(N)cc2)c2ccc(N)cc2)C=C1,7.94 µM (active)
7,Cc1ccc2ccc3cccc4ccc1c2c34,inactive
8,c1cc2c3c(c1)ccc1cccc(c13)C2,inactive
9,CC(=O)OC1CC(C)OC(C)O1 (stereo not given),inactive
10,CC(/C=C/C=C(C)/C=C/C(=O)O)=C\C=C\C=C(C)\C=C\C=C(C)\C=C\C(=O)O,inactive
11,O=c1[nH]ncc2ccccc12,inactive
12,NC(=O)Nc1nc2ccccc2[nH]1,inactive
13,c1ccc(COCc2ccccc2)cc1,inactive
14,CN(C)c1ccc(C(=N)c2ccc(N(C)C)cc2)cc1,39.8 µM (active)
15,CC(C)COC(=O)COc1cc(Cl)c(Cl)cc1Cl,inactive
16,C=C(C#N)C(=O)OCC,inactive
17,C/C=C/C=C/C=O,25.1 µM (active)
18,C/C(Cl)=C/CCl,inactive
19,c1ccc(Nc2cccc3ccccc23)cc1,inactive
20,S=C(NC1CCCCC1)NC1CCCCC1,inactive

row,Compound,Potency
1,Cc1ccc(C(=O)O)cc1[N+](=O)[O-],inactive
2,NC(=O)c1ccc([N+](=O)[O-])cc1,inactive
3,CCNC(=S)NCC,inactive
4,Oc1ccc(O)c2c(O)cccc12,50.1 µM (active)
5,CCOc1ccc2nc(N)sc2c1,inactive
6,Nc1ccc(N=Nc2ccccc2)c(N)c1,inactive
7,c1ccc2ncccc2c1,inactive
8,CC(C)OCC1CO1 (stereo not given),inactive
9,CCCCCCCC/C=C\CCCCCCCC(=O)N(CCO)CCO,inactive
10,CC/C=C/C/C=C/C/C=C/CCCCCCCC(=O)OCC,25.1 µM (active)
11,CCCCC(CC)COP(=O)(OCC(CC)CCCC)OCC(CC)CCCC (stereo not given),inactive
12,COc1ccc(C(=O)Nc2ccccc2)cc1[N+](=O)[O-],inactive
13,Brc1cc(Oc2cc(Br)c(Br)c(Br)c2Br)c(Br)c(Br)c1Br,inactive
14,CCCCCCCCOc1ccc(C(=O)O)cc1,inactive
15,Nc1ccc2c(c1)C(=O)c1ccccc1C2=O,inactive
16,c1ccncc1,inactive
17,Oc1cc2c(cc1O)[C@H]1c3ccc(O)c(O)c3OC[C@@]1(O)C2,25.1 µM (active)
18,Cc1cc(=O)oc2cc(O)cc(O)c12,inactive
19,O=[N+]([O-])c1cccc(I)c1,inactive
20,C1CCCNCC1,inactive
